# Data taken from PubChem BioAssay AID2013 (Sanford-Burnham Center for Chemical Genomics, 2009).
# Screen size: about 290,000 compounds; about 370 (0.13%) were called active. This is one part of a sample in which actives are shown more often than they occur. Measured potencies and affinities stand elsewhere. Values without a mark were called inactive.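 How the source made its calls: active means spots per cell inhibited over 60%, with over 100 cells counted and total cytoplasm intensity under 500,000; inconclusive means wells with under 100 cells, flagged as likely toxic; inactive means the rest.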
# Target: G-protein coupled receptor 55 (Homo sapiens) (UniProt Q9Y2T6)
# Assay: inhibition of LPI-stimulated GPR55 beta-arrestin translocation – imaging, U2OS, beta-arrestin-GFP, LPI agonist, primary screen (AID 2013);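 further: U2OS cells stably carrying GPR55 and arrestin-GFP stimulated by 5 µM LPI near EC80; imaged beta-arrestin-GFP aggregate spots per cell after agonist stimulation; plate controls were LPI-stimulated DMSO wells for no effect and DMSO wells without LPI for full effect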
# Settings: LPI antagonism, at 10 µM, hits give high values
# Sequence of G-protein coupled receptor 55 (Homo sapiens) (Q9Y2T6 whole entry, looked up): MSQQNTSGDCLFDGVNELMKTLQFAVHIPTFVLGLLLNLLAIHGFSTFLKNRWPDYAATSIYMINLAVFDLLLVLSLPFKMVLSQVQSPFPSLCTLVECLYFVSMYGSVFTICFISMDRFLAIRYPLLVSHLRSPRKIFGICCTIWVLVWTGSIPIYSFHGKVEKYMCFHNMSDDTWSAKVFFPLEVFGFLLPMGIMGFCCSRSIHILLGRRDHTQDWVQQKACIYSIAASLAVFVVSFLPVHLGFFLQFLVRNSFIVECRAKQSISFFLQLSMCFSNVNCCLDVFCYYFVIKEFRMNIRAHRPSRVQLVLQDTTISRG
row,Compound,inhibition
1,CCOC(=O)c1cc2c(=O)n3cccc(C)c3nc2n(Cc2ccccc2Cl)c1=N,85.6% (active)
2,COc1ccccc1CN1CC(C(=O)N(C)CCOc2ccccc2)CCC1=O (configuration not stated),4.1%
3,CC(=O)Nc1ccc(NC(=O)c2ccc(C)c(S(=O)(=O)Nc3cccc(C)c3)c2)cc1,-3.1%
4,C=CCCc1ccc(C#N)c(SCc2c(C(=O)OCC)c3cc(OC(C)=O)c(Br)cc3n2C)n1,-23.2%
5,Cc1cccc(C)c1NC(=O)CN(C)CC(=O)Nc1cc(Cl)ccc1C#N,6.8%
6,COc1cccc(N2CCN(c3ncnc4c3[nH]c3ccccc34)CC2C)c1 (configuration not stated),33%
7,Cc1ccc(C(=O)NC(=S)Nc2ccccc2N2CCOCC2)cc1C,0.3%
8,COc1ccc(C(=O)NCC(=O)N2CCC3(CC2)NCCc2[nH]cnc23)cc1,-11.2%
9,CCCCC1(Cc2ccc([N+](=O)[O-])cc2)C(=O)N(c2ccccc2)N(c2ccccc2)C1=O,51.2%
10,CCN1CCCC1CN(Cc1cc2ccc(C)cc2[nH]c1=O)C(=S)Nc1ccc(F)cc1 (configuration not stated),23.5%
11,COc1ccc(-c2sc(Nc3ccccc3)n[n+]2C)c(C)c1C,-7%
12,COC(=O)c1sc(NC(=O)/C=C/c2ccc(C)cc2)nc1C,16.9%
13,CCOC(=O)c1c(CN2CCOCC2)n(-c2ccccc2)c2cc(Br)c(OC)cc12,23.1%
14,CN(C)CCCN(C(=O)CCc1ccccc1)c1nc2ccc(Br)cc2s1,44.7%
15,CC(C)CNC(=S)N1CCC(c2nc(-c3ccc(F)cc3)no2)CC1,6.8%
16,Cc1ccc(N(CC(O)CON=C2c3ccccc3-c3ccccc32)S(C)(=O)=O)cc1 (configuration not stated),2.5%
17,O=C(COc1ccc(Br)cc1)NC(=S)Nc1ccccc1N1CCOCC1,0.7%
18,CC(C(=O)Nc1ccc(S(=O)(=O)N2CCOCC2)cc1)N(c1ccccc1)S(C)(=O)=O (configuration not stated),2.6%
19,N=c1n(CC(=O)c2ccc([N+](=O)[O-])cc2)c2ccccc2n1Cc1ccccc1Cl,8.7%
20,O=C(Nc1ccc(F)cc1F)c1cc(-c2ccco2)nc2ccccc12,7.3%
21,O=S(=O)(c1ccc(F)cc1)N1CCc2ccccc21,9.6%
22,CNc1nc(NCc2ccccc2)c2ccccc2n1,5.4%
23,COc1ccc(C2Nc3cc(OC)ccc3-n3cccc32)cc1 (configuration not stated),8.6%

row,Compound,inhibition
1,COc1ccccc1-c1c(-c2ccc(OCC(=O)NN)cc2O)n[nH]c1C(F)(F)F,4.3%
2,COC(=O)c1ccc(C#Cc2ccccc2)o1,-12.1%
3,CCC(Sc1nc(N)cc(=O)[nH]1)C(=O)NC(C(=O)OC)c1ccccc1 (configuration not stated),3.4%
4,CCCC(=O)N(C1CC(C)C(C#N)(C#N)C1(C#N)C#N)N(C)C (configuration not stated),98.9% (active)
5,O=C(NC1CCCCC1)Sc1ccc(Cl)cc1,-6%
6,Cc1ccc(-c2csc3ncnc(SCc4ccc(C(=O)O)cc4)c23)cc1,10%
7,Clc1cccc(-c2cc3nc4c(c(N5CCNCC5)n3n2)CCCC4)c1,90.4% (active)
8,N=c1n(CC(=O)c2ccc([N+](=O)[O-])cc2)c2ccccc2n1Cc1ccccc1,64.5% (active)
9,O=C1/C(=C/c2ccc([N+](=O)[O-])cc2)C=C(c2ccccc2)N1c1ccccc1,25.9%
10,O=S(=O)(c1ccccc1)N1CCCc2ccccc21,0.9%
11,CC(C)(C)c1ccc(-c2c(C(=O)O)c(C(=O)O)c3n2CSC3)cc1,-9.4%
12,Cc1nc2c(oc3ccc(Cl)cc32)c(=O)[nH]1,-10.2%
13,O=C1CC(C(=O)O)(c2ccccc2)c2cccc(F)c21 (configuration not stated),-1.7%
14,O=C(NCc1ccccc1Cl)c1ccc2c(c1)SC1=NS(=O)(=O)CCN12,-9.3%
15,CN1C(=O)[C@H]2[C@@H](/C=C/c3ccccc3)N3C(=O)CN(CC4CC4)C(=O)[C@@]3(C)[C@H]2C1=O,7.6%
16,COC(=O)C1=CC(C(=O)c2cccs2)=NN(c2ccc(OC)cc2)C1C(=O)OC (configuration not stated),7.5%
17,COc1ccc(C2c3ccc(O)cc3Oc3ncn4nc(-c5ccccn5)nc4c32)cc1OC (configuration not stated),14.6%
18,Cc1ccc(C(C)C)c(OCC(=O)Nc2cccc(S(=O)(=O)NC3=NCCCCC3)c2)c1,-2.2%
19,CCC(C)n1c(SCC(=O)Nc2cc(C)on2)nc2ccccc2c1=O (configuration not stated),15.5%
20,COc1ccc(-c2sc(Nc3ccccc3)n[n+]2-c2ccc(F)cc2)c(OC)c1OC,30%
21,Cc1noc(NS(=O)(=O)c2ccc(NC(=O)c3cc(-c4ccccc4Cl)nc4ccccc34)cc2)c1C,14.9%
22,O=C(NC1CCCC1)C(c1cccnc1)N(C(=O)c1ccco1)c1cccc(F)c1 (configuration not stated),-23.3%
23,CCOC(=O)Cc1c(Cl)c2ccccc2[nH]c1=O,-1.4%

row,Compound,inhibition
1,COC(=O)C1=C(C)N(Cc2ccccc2)C(=S)N[C@H]1c1cccc(F)c1,18.7%
2,CCCCCCOc1ccc(OCC(O)CN2C(=O)NC(C)(C)C2=O)cc1 (configuration not stated),-5.4%
3,CCOc1cc(-c2noc(CCC(=O)NCC3CCCO3)n2)ccc1OC (configuration not stated),0%
4,O=C1NN(c2ccccc2)C(=O)/C1=C\c1ccccc1OCC(=O)N1CCOCC1,4.6%
5,OCCNc1nc(NCc2ccccc2)c2ccccc2n1,-6.4%
6,CCOC(=O)c1c(-c2ccccc2)oc2ccc(O)c(CN3CCOCC3)c12,34.5%
7,COc1ccc(C2c3c(-c4ccccc4O)n[nH]c3C(=O)N2Cc2ccco2)cc1OC (configuration not stated),-6.4%
8,COc1cc(C(=O)NCc2nnc(SCC(=O)Nc3nc4ccccc4s3)o2)cc(OC)c1OC,-13.1%
9,COc1ccc(C(CCNC(C)c2ccccc2)C(C)C)cc1 (configuration not stated),15.3%
10,O=C(O)c1cccc(Nc2cc(Cl)c3nonc3c2[N+](=O)[O-])c1,-6.5%
11,COc1cc(NC(=O)CN2CCCCC2)c(C)cc1[N+](=O)[O-],10.9%
12,Cc1c(N/C(=N/S(=O)(=O)c2ccc(Cl)cc2)c2ccccc2)c(=O)n(-c2ccccc2)n1C,-4.8%
13,CC1(c2ccccc2)CC(C)(C)N(C(=O)c2cc([N+](=O)[O-])cc([N+](=O)[O-])c2)c2ccccc21 (configuration not stated),64.4% (active)
14,N[C@@H](Cc1ccc(O)c(I)c1)C(=O)O,8.6%
15,Clc1cccc(-c2cc3nc4c(c(N5CCN(c6cnccn6)CC5)n3n2)CCCC4)c1,-5.5%
16,O=C(NC12CC3CC(CC(C3)C1)C2)c1ccc(-c2cccc(Cl)c2)o1,2.9%
17,CC(=O)C1=C(C)NC(SCC(=O)c2ccccc2)=C(C#N)C1c1ccco1 (configuration not stated),16.3%
18,CC1CC(N(C(=O)c2ccc(Cl)cc2)c2ccccc2)c2ccccc2N1C(=O)c1ccco1 (configuration not stated),10.9%
19,CCOC(=O)C1=C(C)NC(C)=C(C(=O)OC)C1c1cccc(Cl)c1Cl (configuration not stated),85.2% (active)
20,Cc1ccccc1C(=O)Nc1ccc(S(=O)(=O)Nc2onc(C)c2C)cc1,6.6%
21,COC(=O)CCC(=O)OC1(C)C(=O)C=C2C=C(C3CC3)N(C3CC3)C=C2C1=O (configuration not stated),5.7%
22,O=C(Cn1c(=O)oc2ccccc21)N1CCCC1,-1.8%
23,CN1/C(=C\C(=O)CSc2nncn2C)C(C)(C)c2ccccc21,-7.6%

row,Compound,inhibition
1,O=[N+]([O-])c1ccc(N/N=C\c2cccn2-c2ccccc2)nc1,89.6% (active)
2,CN(c1ccc(C(=O)NCCSCc2ccccc2)cc1)S(=O)(=O)c1ccccc1,-5.5%
3,CC1CCN(CCc2nc3cc(NS(=O)(=O)c4ccccc4)ccc3n2C)CC1,-11.2%
4,CCN(CC)c1ccc(NC(=O)Cn2c(C(C)NC(=O)c3ccc(C)cc3)nc3ccccc32)cc1 (configuration not stated),1.1%
5,CC(=O)N(C1CC(C)C(C#N)(C#N)C1(C#N)C#N)N(C)C (configuration not stated),7.5%
6,Cn1c(=O)n(CCc2ccccc2)c(=O)c2c1nc1n2CCCN1c1ccccc1,8.1%
7,O=C(Nc1ccccc1)c1ccccc1NC(=O)C1CCCCC1,-8.2%
8,COc1ccc(C(=O)OCC(=O)NC2CCCC2)c(OC)c1OC,3.7%
9,COc1cccc(NCc2cc3c(C(C)(C)C)nn(-c4ccccc4)c3[nH]c2=O)c1,22.7%
10,O=C(c1cccnc1)N1CCN(C(=O)c2cccc(Cl)c2)CC1,-12.2%
11,COc1cccc(N2CCN(c3ncnc4c3[nH]c3ccc(F)cc34)CC2C)c1 (configuration not stated),91.8% (active)
12,O=C(Cn1ncn2c(cc3ccccc32)c1=O)NCCc1cccs1,-4.4%
13,N#CC1=C2N=C(N)c3ccccc3N2C2=C(C(=O)CCC2)C1c1ccc(F)cc1 (configuration not stated),13.1%
14,C[C@H](NC(=O)c1[nH]cnc1C(=O)Nc1ccc(CNC(=O)OC(C)(C)C)cc1)C(=O)OCc1ccccc1,1.5%
15,Cc1onc(-c2ccccc2)c1C(=O)N1CCCN2C(=O)c3ccccc3C21 (configuration not stated),-4.5%
16,CSCCNC(=O)c1ccc2nc(C3CCCCC3)oc2c1,4.5%
17,COc1ccccc1OC(=O)Nc1ccc(Cl)cc1,0.1%
18,C=CCN1C=CC(=C/C=C(/C#N)C(=O)OCC)C=C1,4.5%
19,NS(=O)(=O)c1ccc(NC(=S)Nc2ccc(C(=O)N3CCCCC3)cc2)cc1,0.7%
20,COc1ccc(NC(=O)CN(C)C(=O)C(C)Sc2ccccc2)cc1 (configuration not stated),8.3%
21,CC1CCCN(C(=O)Cn2nnc(-c3ccccc3F)n2)C1 (configuration not stated),4.4%
22,O=C(NCC(=O)N1CCN(S(=O)(=O)/C=C/c2ccccc2)CC1)c1ccc(Cl)cc1,10.1%
23,OCCNc1cnc2ccccc2n1,12.6%
